Each structure is given as a SMILES string. Records with an inconclusive call do not appear. A call without a number means that no potency is given here. Activity calls are given as the source filed them. Calls come from the whole dose curve; as a rule, active = well fitted inhibition curve with a large enough effect; inconclusive = small, poorly fitted or top-dose-only effect; inactive = flat fitted curve, though single readings scatter.

The target in this experiment is Aldehyde dehydrogenase, mitochondrial (Homo sapiens) (UniProt P05091). The experiment can be described thus: qHTS for Inhibitors of the Aldehyde Dehydrogenase Family (ALDH2) Primary screen (AID 2061308). Note: nearly all actives have a fitted effect of over 55% in size. Particulars: ALDH2 enzyme inhibition qHTS, 1536-well; series mostly up to 56 µM.
On to `CCOc1ccc(CCNC(=O)c2ccc(C(=O)c3ccccc3)cc2)cc1OCC`, for which the Potency entry is “inactive”. In the case of `C=C1[C@@H](O)[C@]2(O)OC[C@]34C2[C@]2(C)C(C[C@H]3OC(=O)[C@H](O)[C@@]14O)C(C)=CC(=O)[C@H]2O` (stereo partly drawn), the Potency result is “inactive”. Turning to `CCOc1ccc(CCNC(=O)c2cc3ccccc3n2CCN2CCOCC2)cc1OCC`, the Potency entry is “inactive”.

In the case of `CC1=C[C@H]2O[C@@H]3C[C@H]4OC(=O)/C=C/C=C/C(=O)OCC/C(C)=C/C(=O)OC[C@@]2(CC1)[C@]4(C)[C@]31CO1`, the Potency entry is “inactive”. Turning to `COC(=O)c1ccc(O)c2ncc(N3CCN(C)CC3)cc12`, the Potency entry was “inactive”. Regarding `CC(=O)O[C@H]1C[C@@H](C)O[C@H]2O[C@@H]3CC4CC[C@@H]5C(CC[C@]6(C)[C@@H](C7=CC(=O)OC7)CC[C@]56O)[C@@]4(C=O)C[C@H]3O[C@]21O` (stereo partly drawn), the Potency result was “inactive”. For the molecule `Nc1ncnc2c1ncn2[C@@H]1O[C@@H]2COP(O)(=S)O[C@H]2[C@H]1O` (stereo partly drawn), the activity change, negative = inhibition was 4.01% [at 11.2 µM] (inactive).

Consider `O=C(N[C@@H]1N=C(c2ccccc2F)c2cccc3c2N(CC3)C1=O)c1cc2ccccc2[nH]1`, for which the Potency entry is “inactive”.

For `COC1CC(O[C@H]2CC[C@@]3(C)C(CCC4C3CC[C@]3(C)C(C5=CC(=O)OC5)CCC43O)C2)OC(C)C1OC1OC(COC2OC(CO)C(O)C(O)C2O)C(O)C(O)C1O` (stereo partly drawn), the Potency result is “inactive”. Still for that read-out and setting: the value for `Cn1cc(P(=S)(c2ccccc2)c2ccccc2)c2ccccc21` was “inactive”; that for `Cc1nn2c(=O)cc(N3CCNCC3)nc2s1` was “inactive”; that for `S=P(c1ccccc1)(c1ccccc1)c1c[n+](Cc2ccccc2)c2ccccn12` was “inactive”. Still for that read-out and setting: as for `CCOc1ccc(CCNC(=O)c2cc3cnccc3n2Cc2cccc(C)c2)cc1OCC`, the entry is “inactive”.

These data come from PubChem BioAssay (NCATS).
